Screening results from PubChem BioAssay.
This is a sample that favours compounds with a hit; in the whole collection about 6.8% have one here.
DPM-DC inhibit = inhibitors of Streptococcus pneumoniae diphosphomevalonate decarboxylase; calls only at 10 µM; purified DPM-DC, PK/LDH coupled NADH fluorescence; actives 0.49% (n = 65,000);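 active means the 320 compounds with the highest percent inhibition in the single-dose primary screen, excluding strongly autofluorescent ones, cut at about 32% in these data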;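 further: kinetic rate of NADH fluorescence loss reporting ADP formed by the decarboxylase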
Fluor 339 460 = intrinsic fluorescence of library compounds, ex339/em460 – biochemical, MLSMR library, data from DPM-DC assay, artefact control, profiling panel. fluorescence fold increase at 10 µM. AID 709. compound autofluorescence, ex339/em460 nm, NADH buffer; stronger effect = higher value; 1 = no-compound wells, NADH background. actives 5.5% (n = 65,000);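 active means at 10 µM, mean starting fluorescence two-fold or more over control wells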;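 further: signal is the first read of a kinetic run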
A340 absorber = compounds absorbing at 340 nm. compound absorbance at 340 nm, fold over control. fold change at 10 µM. 65,000 tested, under 10 active. AID 708;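 active means at 10 µM dose, initial 340 nm absorbance at least 2 fold that of control wells; inactive means change under 2 fold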;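 further: initial absorbance extrapolated from kinetic A340 decline of NADH oxidation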
Spn PMK inh = blocks S. pneumoniae phosphomevalonate kinase. purified PMK, PK/LDH-coupled NADH absorbance 340 nm. AID 539. actives 0.49% (n = 65,000). inhibition, % at 10 µM;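 active means top-ranked compounds by inhibition in the single 10 µM screen, taking a fixed number of the strongest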;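 further: 0% = full reaction with DMSO carrier and 100% = background rate without enzyme reaction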
MK inhibit = inhibitors of Streptococcus pneumoniae mevalonate kinase. purified MK, PK/LDH-coupled NADH absorbance 340 nm. inhibition, % at 10 µM. actives 0.48% (n = 65,000). AID 555;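 active means ranked among the strongest by inhibition in the single 10 µM screen, a fixed top-ranked set picked for dose follow-up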
NADH enzymes = blocks coupling enzymes of NAD/NADH assays | coupled PK/LDH NADH assays, four targets | IC50, µM (doses to about 10 µM), without a hit: at the highest dose inhibition | actives 0.02% (n = 65,000) | AID 774;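 active means single-dose screening hits from any of four coupled enzyme assays that gave an IC50 when retested across doses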;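 further: the DPM-DC format reads NADH fluorescence rather than 340 nm absorbance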
Active calls of the source: *.

For Cc1ccc(OCn2c(=O)sc3ccccc32)cc1 the results were DPM-DC inhibit inactive, Fluor 339 460 1.1, A340 absorber 1.1, Spn PMK inh 3, MK inhibit 17 and NADH enzymes 7%.
COc1ccc(S(=O)(=O)NCc2ccccn2)c(Cl)c1Cl was read as DPM-DC inhibit inactive, Fluor 339 460 1.1, A340 absorber 1.1, Spn PMK inh 4, MK inhibit 4 and NADH enzymes 4%.
For CN(C)c1ccc(-c2nn3c(-c4ccc(Cl)cc4)nnc3s2)cc1 the results were DPM-DC inhibit inactive, Fluor 339 460 1.3, A340 absorber 1, Spn PMK inh 0, MK inhibit 2 and NADH enzymes 1%.
`COc1ccc(N2CCN(CCCNC(=O)CC3Oc4ccc(C)cc4NC3=O)CC2)cc1` (stereo not given) gave DPM-DC inhibit inactive, Fluor 339 460 1.1, A340 absorber 0.98, Spn PMK inh 0, MK inhibit 12 and NADH enzymes 1%.
CC(=O)c1cccc(NC(=O)c2cc3nc(C)cc(C)n3n2)c1 was read as DPM-DC inhibit inactive, Fluor 339 460 2.5*, A340 absorber 1, Spn PMK inh 7, MK inhibit 5 and NADH enzymes 10%.
Screening CCCCNC(=O)c1cc2c(-c3ccc(Cl)cc3)nn(C)c2s1 returned DPM-DC inhibit inactive, Fluor 339 460 1.5, A340 absorber 1.1, Spn PMK inh 0, MK inhibit 3 and NADH enzymes 1%.
CC(=O)c1cccc(NC(=O)c2cc(C(C)C)on2)c1 was read as DPM-DC inhibit inactive, Fluor 339 460 1.1, A340 absorber 1.1, Spn PMK inh 0, MK inhibit 4 and NADH enzymes 1%.
Screening CCn1cc(C(=O)Nc2nncs2)c(=O)c2cc(F)c(N3CCN(C(=O)c4ccco4)CC3)cc21 returned DPM-DC inhibit inactive, Fluor 339 460 2.4*, A340 absorber 1, Spn PMK inh 19, MK inhibit 5 and NADH enzymes 15%.
Screening CCN1CCN(CCCNC(=O)c2cn(CCOC)c(=O)c3c2c2ccccc2n3C)CC1 returned DPM-DC inhibit inactive, Fluor 339 460 3*, A340 absorber 1, Spn PMK inh 6, MK inhibit 1 and NADH enzymes 4%.
N#Cc1c(N)oc(-c2ccco2)c1-c1ccco1 was read as Fluor 339 460 2.1*, A340 absorber 1.1, Spn PMK inh 10, MK inhibit 0 and NADH enzymes 5%.
`COc1ccccc1N1CCN(C(=O)CSc2nnc(NC(=O)C3CC3)s2)CC1` gave DPM-DC inhibit inactive, Fluor 339 460 1.1, A340 absorber 0.99, Spn PMK inh 11, MK inhibit 5 and NADH enzymes 5%.
`O=c1c2cc(N3CCOCC3)ccc2[nH]c(=S)n1CCCN1CCCCCC1` gave DPM-DC inhibit inactive, Fluor 339 460 2.9*, A340 absorber 1.1, Spn PMK inh 10, MK inhibit 11 and NADH enzymes 10%.
COCCNC(=O)C(c1ccc(C)o1)N(Cc1ccc(OC)cc1)C(=O)Cn1nnc2ccccc21 (stereo not given) was read as DPM-DC inhibit inactive, Fluor 339 460 1.1, A340 absorber 1, Spn PMK inh 25*, MK inhibit 0 and NADH enzymes 3%.
CCOc1ccc2[nH]c(=O)c(CN(C(=O)N3CCOCC3)C3CC3)cc2c1 was read as Fluor 339 460 3.8*, A340 absorber 1.1, Spn PMK inh 14, MK inhibit 0 and NADH enzymes 7%.
For COc1ccccc1N1CCN(C(=O)CSc2nnc(NC(=O)c3ccco3)s2)CC1 the results were DPM-DC inhibit active, Fluor 339 460 0.73, A340 absorber 1, Spn PMK inh 12, MK inhibit 0 and NADH enzymes 15%.
`Cc1cccn2c(=O)c3cc(C(=O)NCC4CCCO4)c(=N)n(Cc4cccnc4)c3nc12` (stereo not given) gave Fluor 339 460 3.7*, A340 absorber 1, Spn PMK inh 6, MK inhibit 9 and NADH enzymes 8%.
Screening CCOC(=O)N1CCC(Nc2nc3ccccc3n3nnnc23)CC1 returned Fluor 339 460 4*, A340 absorber 1, Spn PMK inh 13, MK inhibit 0 and NADH enzymes 7%.
CN(C)C(=O)CSc1cccc2cccnc12 was read as Fluor 339 460 3.9*, A340 absorber 1, Spn PMK inh 6, MK inhibit 7 and NADH enzymes 7%.
`Cc1ccc(-n2ncc3c(N4CCC5(CC4)OCCO5)ncnc32)c(C)c1` gave DPM-DC inhibit inactive, Fluor 339 460 0.66, A340 absorber 1, Spn PMK inh 1, MK inhibit 1 and NADH enzymes 10%.
COCCn1c(=N)c(C(=O)NCCc2ccc(OC)cc2)cc2c(=O)n3cccc(C)c3nc21 was read as DPM-DC inhibit inactive, Fluor 339 460 2.7*, A340 absorber 1.1, Spn PMK inh 8, MK inhibit 9 and NADH enzymes 10%.
CCOCCCn1cnc2c(c1=O)c1nc3ccccc3nc1n2-c1ccc(C)cc1 was read as DPM-DC inhibit inactive, Fluor 339 460 1.2, A340 absorber 1.1, Spn PMK inh 12, MK inhibit 14 and NADH enzymes 9%.
Screening COc1cc2[nH]c(=O)n(CCCC(=O)N3CC=C(c4ccccc4)CC3)c(=O)c2cc1OC returned DPM-DC inhibit inactive, Fluor 339 460 1.5, A340 absorber 1.1, Spn PMK inh 0, MK inhibit 17 and NADH enzymes 7%.
Screening CCC(C)NC(=O)c1ccccc1NS(=O)(=O)c1ccc(OC)c(OC)c1 (stereo not given) returned DPM-DC inhibit inactive, Fluor 339 460 1.7, A340 absorber 1, Spn PMK inh 10, MK inhibit 7 and NADH enzymes 8%.
For COc1cccc(CN2CCN(C(=O)c3cccc(F)c3)CC2)c1 the results were DPM-DC inhibit inactive, Fluor 339 460 1, A340 absorber 1.1, Spn PMK inh 0, MK inhibit 51* and NADH enzymes 17%.
Screening COc1cc(NC(=O)c2ccc(Br)o2)ccc1NC(=O)c1ccccc1Cl returned DPM-DC inhibit inactive, Fluor 339 460 1.2, A340 absorber 1.1, Spn PMK inh 0, MK inhibit 0 and NADH enzymes 0%.
For COc1cc(C(=O)Nc2nnc(CC(=O)N3CCOCC3)s2)cc(OC)c1OC the results were DPM-DC inhibit inactive, Fluor 339 460 1.1, A340 absorber 1.1, Spn PMK inh 6, MK inhibit 11 and NADH enzymes 6%.
For CCOc1ccc2[nH]c(=O)c(CN(Cc3ccco3)C(=O)c3cccc(F)c3)cc2c1 the results were DPM-DC inhibit inactive, Fluor 339 460 2.9*, A340 absorber 1, Spn PMK inh 20, MK inhibit 12 and NADH enzymes 15%.
Screening COc1cc(OC)c(C2C3=C(CCCC3=O)Nc3nc4ccccc4n32)cc1OC (stereo not given) returned DPM-DC inhibit inactive, Fluor 339 460 1.1, A340 absorber 1.1, Spn PMK inh 12, MK inhibit 8 and NADH enzymes 7%.
Cc1cc(N2CCN(C(=O)c3ccco3)CC2)n2nc(C)c(-c3ccc(Cl)cc3)c2n1 was read as Fluor 339 460 3.7*, A340 absorber 1.1, Spn PMK inh 19, MK inhibit 15 and NADH enzymes 17%.
